Shiga toxin inh = inhibitors of Shiga toxin in Vero cells; Vero cells, Shiga toxin protein synthesis inhibition reporter; inhibition, % at 38.7 µM; actives 9.2% (n = 290,000); in the data active means inhibition mostly above about 28%, no sharp cut-off; inactive means mostly below about 43%; further: 0% is about no effect
VACV Venus inh = vaccinia inhibition (Venus reporter); Vaccinia virus Venus reporter expression, fluorescence; Potency, µM (highest dose often 36.5 µM), without a hit: at the highest dose activity change, negative = inhibition, usual class: inhibitors; actives 0.46% (n = 330,000); AID 720580; calls by dose curve; tested in A549 cells; further: potency means the concentration at half of the fitted maximal effect; on the % scale 0 is the no-effect control and ±100 the full control effect; nearly all actives have a fitted effect of over 30% in size
Vaccinia mCherry = inhibitors of vaccinia virus infection (mCherry reporter signal) | Vaccinia virus mCherry reporter infection, fluorescence | Potency, µM (top dose mostly 36.5 µM), for the others: at the highest dose activity change, negative = inhibition, actives largely listed as inhibitors | actives 0.63% (n = 310,000); calls by dose curve; tested in A549 cells; further: potency means the concentration at half of the fitted maximal effect; on the % scale 0 is the no-effect control and ±100 the full control effect; nearly all actives have a fitted effect of over 35% in size
LASV entry inh = Lassa virus entry inhibition. Lassa virus pseudotype entry inhibition, cell reporter. AID 540256. Potency, µM (titrated, usually from 37.9 µM), inactives show at the top dose activity change, negative = inhibition, most hits filed as inhibitors. actives 1.2% (n = 300,000); calls by dose curve; tested in HEK293 cells; further: potency means the concentration at half of the fitted maximal effect; on the % scale 0 is the no-effect control and ±100 the full control effect; nearly all actives have a fitted effect of over 50% in size
Cycloheximide cs = counter-screen for Shiga toxin inhibitors: cycloheximide protein synthesis inhibition; cell reporter, cycloheximide protein synthesis inhibition counterscreen; actives 12% (n = 300,000); AID 2314; max response, %; in the data active means max response mostly above about 13%, no sharp cut-off; inactive means mostly below about 14%; further: read at 38.3 µM for the half of the compounds with a filed dose; 0% is about no effect
Marburg entry inh = blocks Marburg virus binding to or entry into cells; Marburg virus pseudotyped entry inhibition, cell reporter; Potency, µM (doses to about 37.8 µM), for the others: at the highest dose activity change, negative = inhibition, hits mostly inhibitors; actives 1.8% (n = 300,000); AID 540276; calls by dose curve; tested in HEK293 cells; further: potency means the concentration at half of the fitted maximal effect; on the % scale 0 is the no-effect control and ±100 the full control effect
Active calls of the source: *; i = inactive; ? = inconclusive; . = no result given; + = active, no number; [ ] = another dose, or the depositor's remark. This excerpt belongs to a sample that is enriched for hits.

SMILES	Shiga toxin inh	VACV Venus inh	Vaccinia mCherry	LASV entry inh	Cycloheximide cs	Marburg entry inh
CCOC(=O)c1c(NC(=O)C(C)N2CCN(C(=O)c3ccco3)CC2)sc2c1CCCC2 (centres undefined)	29	?	?	11µM*	19*	?
O=C(Nc1ccccc1N1CCCC1)c1ccc(Cl)c(S(=O)(=O)N2CCOCC2)c1	.	-22%	i	-6%	.	-14%
CNC(=O)c1nc(C)n(-c2cc(Cl)ccc2Cl)n1	42	.	.	-4%	29*	1%
COc1ccc(S(=O)(=O)NCC(c2ccco2)S(=O)(=O)c2cccs2)cc1F (centres undefined)	.	-16%	-11%	-9%[46.1 µM]	.	.
Nc1sc(-c2ccccc2)cc1C(=O)O	55*	.	.	.	29*	0%
COc1ccccc1OCc1cc(C(=O)N(C)CCC2CCOCC2)no1	.	-16%	-12%	.	.	.
O=C(NCCc1cccs1)C1CCC(=O)N(CCc2cccc(F)c2)C1 (centres undefined)	16	.	.	.	12	.
C=C(C)Cn1cnc2c(oc3nc4c(cc32)CCCC4)c1=O	46*	.	.	.	33*	.
NC(=S)N/N=C/c1cccc(/C=N/NC(N)=S)c1	13	-5%	-1%	21%	-2	2%
O=C(Nc1cc(Cl)cc(Cl)c1)c1cc(S(=O)(=O)N2CCc3ccccc3C2)ccc1F	.	-14%	-15%	16%[46.1 µM]	.	.
CNC(=O)CC1C(=O)N(C)C(=S)N1NC(=O)c1ccc(Cl)cc1 (centres undefined)	11	-15%	.	18%	-3	9%[46.1 µM]
COc1ccc(N2CC(C(=O)Nc3nnc(SCC(=O)c4ccccc4)s3)CC2=O)cc1 (centres undefined)	-5	-4%	-4%	2%	-1	3%
O=C(C1CCCCC1)N1CCC(CO)(Cc2ccccc2Cl)CC1	-13	.	.	.	1	.
Cn1cc(Cl)c(C(=O)OCC(=O)Nc2cccc(Cl)c2)n1	3	-3%	-17%	?	-6	-2%[46.1 µM]
O=c1[nH]cccc1-c1nc2ccccc2n1Cc1ccc(F)cc1	18	.	.	.	7	.
CCOC(=O)c1[nH]c2ccccc2c1NC(=O)c1ccccc1F	.	-4%	-20%	5%[46.1 µM]	.	?
Nc1c(-c2ccccc2)n[nH]c1-c1ccccc1	78*	-8%	-12%	77%[14.3 µM]	31*	-4%
CCOc1cc(C(=O)N/N=C(\C)Cc2ccc(OC)cc2)cc(OCC)c1OCC	-18	-24%	?	?	-3	-26%
O=C(NC1CC(=O)N(c2ccc(F)cc2)C1)C(c1ccccc1)c1ccccc1 (centres undefined)	.	-3%	-11%	-17%[46.1 µM]	.	.
COc1ccc(CN=C2NC(=O)CC(C(=O)Nc3ccc(F)cc3)S2)cc1 (centres undefined)	12	-6%	-8%	6%	-2	-6%
COc1cc(NC(=O)c2cc(-c3cccnc3)nc3ccc(Br)cc23)cc(OC)c1	-14	-12%	-2%	11µM*	-1	?
CC(NC(=O)COc1ccc(/C=N/NC(=O)CO)cc1)c1ccccc1 (centres undefined)	-6	.	.	.	-2	.
O=C(NCc1ccccc1)NCc1cccs1	41*	-4%	-14%	15%[46.1 µM]	22*	?
O=C(/C=C/c1ccc([N+](=O)[O-])cc1)NCc1ccco1	27*	1%	-19%	?	20	?
Cc1occc1-c1nnc(SCC(=O)Nc2nc(C(C)(C)C)cs2)o1	50*	?	?	-22%	27*	?
SMILES	Shiga toxin inh	VACV Venus inh	Vaccinia mCherry	LASV entry inh	Cycloheximide cs	Marburg entry inh
O=C(OCC(=O)N1CCOCC1)c1ccccc1Br	47*	-5%	-12%	18%[46.1 µM]	39*	?
CCOC(=O)COC(=O)c1ccc(O)cc1	47	.	.	29%	15	?
O=C(c1c[nH]cc1-c1ccccc1)c1cccc2ccccc12	2	.	.	-16%	5	12µM*
Cc1c(NC(=O)c2cc3ccccc3o2)c(=O)n(-c2ccccc2)n1C	3	.	.	1%	-3	23%
O=C(NCCCn1ccnc1)c1cc(-c2ccc(Br)cc2)on1	59	.	.	.	29*	.
COc1ccc(Cl)cc1NC(=O)Cn1c(=O)n2nc(-c3ccccc3)nc2c2ccccc21	.	-5%	-7%	9%[46.1 µM]	.	?
CCCC/C(C)=N/NC(=O)Nc1ccccc1	41*	-20%	-11%[1.46 µM]	10%	18*	9%
Cc1ccc(Nc2nc3ccccc3c(=O)s2)cc1C	-1	-16%	-8%	6%	-3	1%
CC(=O)Nc1cc(C(=O)N2CCSCC2)cc2ncn(CCc3ccccn3)c12	.	2%	-14%	.	.	.
Cc1[nH]nc(Nc2ccc(Br)cc2)c1[N+](=O)[O-]	112*	.	.	.	56*	.
Cc1c(Cl)cccc1NC(=O)CCS(=O)(=O)c1ccc2c(c1)CC(=O)N2C	.	-3%	-12%	12%[46.1 µM]	.	.
Cc1cccc(CNC(=O)c2cnn(-c3ncc(C)c(-c4cccs4)n3)c2C2CC2)n1	.	5%	-14%	.	.	.
CCOC(=O)c1ccc(NC(=O)c2ccc(OC(C)C)c(OC)c2)cc1	-13	1%	-9%	-34%	-4	?
CC(Cc1cccs1)NC(=S)Nc1ccc(F)cc1 (centres undefined)	51*	-13%	-8%	?	10*	?
COC(=O)CCNC(=O)N1CCN(c2nnc(C)c3c(C)n(-c4ccccc4)nc23)CC1	.	3%	-1%	-2%[46.1 µM]	.	.
Cc1ccc2cc(NC(=O)Cc3ccccc3)ccc2n1	92*	.	.	.	53*	.
O=C(/C=C1\SC(=O)N(CC(=O)Nc2ccc(F)cc2)C1=O)Nc1ccc(Cl)cc1	86*	-6%	-14%	-2%	32*	6%
Clc1ccc(SCc2cn3cccnc3n2)cc1	97*	-1%	-15%	2%	27*	29%
CCCC(=O)Nc1nnc(/C=C/c2ccccc2)s1	40*	.	.	.	26*	.
Cc1ccc2nc(Cl)c(/C=C/C(=O)c3ccco3)cc2c1	81*	-10%	i	?	57*	4%
CC(CCc1ccccc1)NS(=O)(=O)c1ccccc1F (centres undefined)	-9	-3%	-5%	-1%[46.1 µM]	-7	?
CC(C)Sc1nnc(NC(=O)C2CC2)s1	+	-9%	-13%	.	35*	.
Cc1cccc(C(=O)Nc2ccc(C)c(OC(=O)c3cccc(C)c3)c2)c1	193*	.	.	.	56*	4%
Cc1cccc(NC(=O)Cn2c(/C=C/c3ccccc3)nc3ccccc32)c1	111*	-20%	-19%	0%	28*	-9%
